HCMV antiviral = human cytomegalovirus inhibition; activity change, negative = inhibition, % at 57.5 µM; 410,000 compounds, 4.5% hits; HFF cells, HCMV-luciferase reporter, 72 h; active compounds read low; in the data active = activity change below about -60%; inconclusive = no clear call, values can overlap the other calls; inactive = above about -39%
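After 16 h attachment at 37C, HFF cells received test compound and HCMV-luciferase (1 PFU/cell); reporter luminescence read 72 h later, data normalized against buffer-only and known inhibitor Salinomycin.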
MARV entry inh = blocks Marburg virus binding to or entry into cells; Potency, µM (titrated, usually from 37.8 µM), inactives show at the top dose activity change, negative = inhibition, hits mostly inhibitors; Marburg virus pseudotyped entry inhibition, cell reporter; 300,000 compounds, 1.8% hits; AID 540276; calls by dose curve; tested in HEK293 cells; note: potency is the fitted concentration of half-maximal effect
Pf growth 48h = inhibits P. falciparum growth in the first generation, 48 h. 310,000 compounds, 5.9% hits. AID 504832. Potency, µM (top dose mostly 28.7 µM), inactives show top-dose activity change, negative = inhibition, hits mostly inhibitors. P. falciparum luciferase growth in erythrocytes, 48 h; note: potency is the fitted concentration of half-maximal effect
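Luminescence readout; reporter = integrated firefly luciferase in P. falciparum. RBC culture at 2% hematocrit, 0.1% parasitemia final, 37 C/5% CO2; decreased signal taken as growth inhibition.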
LASV entry inh = inhibitors of Lassa virus binding or cell entry | Lassa virus pseudotype entry inhibition, cell reporter | Potency, µM (titrated, usually from 37.9 µM), for inactives: at the highest dose activity change, negative = inhibition, actives largely listed as inhibitors | 300,000 compounds, 1.2% hits; calls by dose curve; tested in HEK293 cells; note: potency is the fitted concentration of half-maximal effect; nearly all actives have a fitted effect of over 50% in size
Pf growth 96h = P. falciparum growth inhibition at 96 hours. P. falciparum luciferase reporter growth, 96 h. Potency, µM (doses to about 28.7 µM), inactives show at the top dose activity change, negative = inhibition, actives largely listed as inhibitors. 320,000 compounds, 6.9% hits; note: potency is the fitted concentration of half-maximal effect
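Delayed-death screen, second-generation endpoint: infected erythrocytes, 2% hematocrit, 0.05% parasitemia final; 96 hours at 37 C, 5% CO2; luciferase detection reagent; luminescence decrease equals reduced growth.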
HCV inhibitor = blocks hepatitis C virus | Huh7.5.1 HCVcc-Cre infection, luciferase reporter, 44 h | 340,000 compounds, 3.4% hits | Potency, µM (series often up to 41.8 µM), inactives show top-dose activity change, negative = inhibition, hits mostly inhibitors; note: potency is the fitted concentration of half-maximal effect
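Compounds are dispensed onto cells plated 4 h earlier at 1,000 per well, with HCVcc-Cre virus (about 0.5 moi) added next. Following 44 h of culture, luminescent signal is measured for 15 sec after 15 min with substrate at room temperature.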
An asterisk follows results filed as active; ? = inconclusive; / = no result shown; [ ] = another dose, or the depositor's remark. The list is not random: actives were taken first. Their share in the collection is about 14%. Unless noted, calls come from the whole dose curve; as a rule, active = well fitted inhibition curve with a large enough effect; inconclusive = small, poorly fitted or top-dose-only effect, or another doubt; inactive = no such curve, though single readings can be large or run the other way. % is set by controls: 0 for no effect and ±100 for the full control effect.

SMILES	HCMV antiviral	MARV entry inh	Pf growth 48h	LASV entry inh	Pf growth 96h	HCV inhibitor
Cc1cc2c(SCC(=O)Nc3cccc(O)c3)ncnc2s1	54	-11%[46.1 µM]	/	-12%	/	22%
COc1ccc(-c2nc3cnccn3c2NCc2ccccc2)cc1SC1CCCCC1	/	/	?	/	13µM*	10µM*
CC(Oc1ccccc1F)C(=O)NC1CCS(=O)(=O)C1 (stereo not drawn)	97	/	58%	/	73%	2%
COc1cc(Nc2nc3ccccc3nc2NS(=O)(=O)c2ccc([N+](=O)[O-])cc2)cc(OC)c1OC	-74*	19%[46.1 µM]	?	?	?	22µM*
COc1cc(NC(=S)NC2CC2)c(OC)cc1Cl	-81*	0%	5%	-3%	11%	-23%
COc1ccc(C(=O)Nc2nnc(Cc3ccccc3)s2)c(OC)c1	-18	?	?	?	0%	-13%
Cc1cc(NC(C)c2ccccc2)n2ncc(-c3ccccc3)c2n1 (stereo not drawn)	85	/	106%	/	137%	?
Cc1ccc(C)n1-c1ccc(N2CCOCC2)c(Br)c1	-10	-8%	/	-30%	15µM*	-5%
O=C(Nc1ccc2c(c1)CN(Cc1ccccc1O)CC2)C1CCCO1 (stereo not drawn)	-20	/	?	/	3.3µM*	-26%
O=C(/C=C/c1cc[n+](CC(=O)c2ccc3cccc4c3c2CC4)cc1)c1ccc2cccc3c2c1CC3	/	/	1%	/	-1%	6.3µM*
Cc1ccc(S(=O)(=O)CC(=O)c2cc3cccc(C)c3oc2=O)cc1	-13	/	18%	/	16%	12%
Oc1ccc(C[C@@H]2CNC(=S)N2CCc2cc(C(F)(F)F)cc(C(F)(F)F)c2)cc1	0	/	-3%	/	-9%	2%
Cn1c(C(=O)NCC2CCCO2)cc2oc3ccccc3c21 (stereo not drawn)	33	?	87%	?	86%	?
CC1(c2ccc3ccccc3c2)NC(=O)N(CC(=O)N2CCC(C(N)=O)CC2)C1=O (stereo not drawn)	-1	8%[46.1 µM]	1%	?	8%	28%
Cc1ccccc1Nc1nc(N)c2ccccc2n1	142	/	-90%	/	?	-4%
Cc1nc(CC(C)C)cc(C(=O)N2CCCC(CNS(=O)(=O)c3cccs3)C2)n1 (stereo not drawn)	31	/	18%	/	8.3µM*	-15%
COc1ccccc1Cc1nc2ccccc2nc1SCC(=O)NCc1ccc(C)cc1	17	/	/	11%[46.1 µM]	/	/
CCOC(=O)c1sc2c(c1C)C(c1cccs1)C1=C(CCCC1=O)N2 (stereo not drawn)	-20	?	?	?	12µM*	?
CCOC(=O)[C@H]1[C@H]2COc3ccccc3[C@@H]2N2C(=O)c3cc(OC)c(OC)cc3NC(=O)[C@@]12C	-2	/	?	/	?	-4%
CCc1ccc(Nc2nc(N3CCOCC3)nc(N3CCOCC3)n2)cc1	?	/	-26%	/	9.3µM*	?
CCCn1c(=N)c(C(=O)NCc2ccc3c(c2)OCO3)cc2c(=O)n3cccc(C)c3nc21	30	-21%	1µM*	5%	8%	0%
CC(=O)Nc1sc2c(c1-c1nc3ccccc3s1)CN(C(C)C)CC2	-97*	/	/	/	/	/
CCC(=NCCO)c1c(O)n(C2CCCCC2)c(=O)[nH]c1=O	15	4%	22%	-15%	21%	14%
COc1ccc(Nc2nc(OC)nc(N3CCOCC3)n2)cc1	-38	/	-4%	/	-11%	0%
CCC(C)(C)NC(=O)C(c1cccc(OC)c1OC)N(C(=O)CCC(=O)Nc1cc(C)on1)C(C)C (stereo not drawn)	-79*	16%[46.1 µM]	-19%	4%	?	17%
SMILES	HCMV antiviral	MARV entry inh	Pf growth 48h	LASV entry inh	Pf growth 96h	HCV inhibitor
COc1ccc(CCNc2oc(Cc3cccc4ccccc34)nc2C#N)cc1OC	-17	?	6.6µM*	?	?	7.9µM*
CCN(CC(=O)Nc1cc(Cl)ccc1C)C(=O)c1oc2ccc(OC)cc2c1C	-15	-28%	?	8%	?	?
COc1ccccc1NC(=O)c1c(C)cc(C)nc1SCC(=O)Nc1ccc(C)c(C)c1	?	7.9µM*	/	-22%[46.1 µM]	/	/
CCN(c1ccccc1)S(=O)(=O)c1c(-c2ccc(C)cc2)csc1C(=O)OC	-67*	/	/	?	/	/
C[C@@]12CCC=C[C@H]1[C@H](c1ccc(/C=C/c3ccccc3)cc1F)N(Cc1ccccc1)C2=O	22	/	12µM*	/	?	-5%
CC(=O)N1CCc2cc(Br)cc(S(=O)(=O)CCC(=O)N3CCN(c4ccc(F)cc4)CC3)c21	-3	?	/	3%[46.1 µM]	/	/
C[C@H](CO)N1C[C@H](C)[C@@H](CN(C)C(=O)Nc2ccccc2)OCc2cn(nn2)CCCC1=O	-1	/	/	/	/	/
CCCCC[C@H](O)c1cccc(OCc2ccc3ccccc3n2)c1	/	-31%	/	/	/	/
CC(=O)Nc1ccc(NC(=O)C2CCN(c3cnccn3)CC2)cc1	-9	-8%[46.1 µM]	/	8%[46.1 µM]	/	/
CCN(CC)S(=O)(=O)c1ccc(N/N=C/c2cc(OC)ccc2O)nc1	-103*	?	4.7µM*	?	8.3µM*	2.8µM*
O=C(Nc1ccc(Cl)cc1)c1cnn2c1NC(c1ccccc1)=CC2c1ccccc1 (stereo not drawn)	-102*	/	/	16%[46.1 µM]	/	/
COCCNC(=O)CN(C(=O)c1ccc(N2CCCC2)nc1)c1ccc(Cl)cc1	13	/	-18%	/	?	9%
COC(=O)Cc1csc(Nc2ccc(Cl)cc2)n1	-21	?	67%	19%	40%	-10%
O=C(CN1C(=O)COc2ccc(S(=O)(=O)N3CCCC3)cc21)N1CCN(c2ccc(Cl)cc2)CC1	-16	?	/	10%[46.1 µM]	/	/
CN1CCN(C(=O)C2CCCCC2)CC1	/	/	-6%	/	-2%	/
Cc1ccc(S(=O)(=O)Oc2ccc(/C=C(/NC(=O)c3ccccc3)C(=O)Nc3ccccc3)cc2)cc1	33	-9%	?	5%	9.3µM*	?
Cc1cc(OCC(=O)Nc2nc3c(s2)CCCC3)cc(C)c1Cl	-12	17%[46.1 µM]	/	2%[46.1 µM]	/	/
C=CCOC(=O)/C(=C\c1ccccc1)NC(=O)c1ccc(C)cc1	-67*	/	5%	/	-5%	-7%
CCOc1ccc(C(=O)N/N=C(\c2ccccc2)c2ccccn2)cc1	-99*	?	13µM*	7.1µM*	12µM*	10µM*
CCOc1ccc(CCNC(=O)COC(=O)c2[nH]c(C)c(C(C)=O)c2C)cc1OCC	-31	/	/	/	/	/
C[C@@H]1CN([C@H](C)CO)C(=O)c2cc(NC(=O)Nc3ccc(F)cc3)ccc2O[C@@H](C)CCCCO[C@H]1CN(C)Cc1ccc(C(=O)O)cc1	0	/	/	/	/	/
O=[N+]([O-])c1ccc(Cl)c(S(=O)(=O)NCCc2ccccn2)c1	0	/	/	/	/	-5%

Screening results as filed in PubChem BioAssay.
